PubChem BioAssay AID1209 (Sanford-Burnham Center for Chemical Genomics, 2008)
Out of some 190,000 compounds screened, about 810 (0.43%) were called active. Cut-off read from the data, not from the text of the source: active = inhibition above about 50%; inactive = the rest. The list comes from a sample in which actives are over-represented; it also holds similar structures and randomly drawn compounds.

Target: Mannose-6-phosphate isomerase (Homo sapiens) (UniProt P34949)
Assay: inhibitors of human PMI, primary screen, biochemical, fluorescence intensity, coupled assay (AID 1209);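 note: plate controls were DMSO vehicle for no effect and wells lacking substrate for full effect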
Conditions: purified PMI enzyme, at 20 µM, active compounds read high

Mannose-6-phosphate isomerase (Homo sapiens), sequence (P34949 whole entry, looked up): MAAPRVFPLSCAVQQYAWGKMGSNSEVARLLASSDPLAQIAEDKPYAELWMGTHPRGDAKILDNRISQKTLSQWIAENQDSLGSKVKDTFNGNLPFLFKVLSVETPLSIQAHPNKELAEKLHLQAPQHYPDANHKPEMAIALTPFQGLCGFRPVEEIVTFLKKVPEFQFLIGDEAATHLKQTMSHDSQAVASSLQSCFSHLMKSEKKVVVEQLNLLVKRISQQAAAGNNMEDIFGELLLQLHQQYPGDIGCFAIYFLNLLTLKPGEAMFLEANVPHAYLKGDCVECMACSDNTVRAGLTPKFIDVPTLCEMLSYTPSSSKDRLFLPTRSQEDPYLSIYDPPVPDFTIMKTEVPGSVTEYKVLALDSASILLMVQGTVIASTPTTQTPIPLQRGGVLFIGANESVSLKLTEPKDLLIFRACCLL

inhibition, inactive:
O=C(c1ccc(F)cc1)c1c[nH]c(C(=O)NCCCN2CCOCC2)c1 4.5%
Cc1cccc(NC(=S)N(CCCN2CCOCC2)Cc2ccccn2)c1 -1.4%
O=c1c2ccccc2c2ccccc2c(=O)n1-c1ccccc1 3.9%
COc1cc(/C=N/Nc2ccc(C(F)(F)F)cn2)ccc1O 7.1%
COc1ccccc1/C=N/Nc1nncc2ccccc12 2.9%
CCOc1cc(NC(=O)CCl)c(OCC)cc1NC(C)=O -3.2%
Cc1sc2c3ccsc3ccc2[n+]1C -2.6%
CC(C)CC(c1nnnn1Cc1ccc2c(c1)OCO2)N1CCC(C(N)=O)CC1 (centres undefined) 7.2%
C/C(=N\NC(=O)CSCc1ccc(Cl)cc1)c1ccc(NC(=O)c2ccccc2)cc1 -2.3%
N#Cc1ccc(OCC(=O)NCCc2ccc(S(N)(=O)=O)cc2)cc1 -7%
O=C(O)c1ccc(/C=C/c2nc3sc4c(c3c(=O)[nH]2)CCC4)cc1 -3.7%
O=C(NCc1ccccn1)c1ccc(N2CCCC2)c([N+](=O)[O-])c1 -10.4%
Cc1ccc(C)n1-c1cccc(S(=O)(=O)N2CCOCC2)c1 -13.2%
Cc1cccc2sc(N(CCCN(C)C)C(=O)c3cc4ccccc4oc3=O)nc12 11.8%
O=C1c2ccccc2C(=O)N1c1ccc(-c2nc3ccccc3o2)cc1 -2.8%
CC1=C(C(=O)Nc2ccccn2)C(c2ccccc2Cl)NC(=S)N1 (centres undefined) -6.6%
CCCCn1cnc(C(=O)OCC)c1N -3.8%
Cc1nn(C)c(C)c1N1C(=O)c2cccc3c(N)ccc(c23)C1=O 6%
O=C(/C=C/c1c(Cl)cccc1Cl)NCCc1ccccc1 -10%
Cc1ccccc1N=Cc1c(O)n(-c2nccs2)c(=O)c2ccccc12 0.5%
COc1ccc(NS(=O)(=O)c2ccc(N3CCOCC3)c(NC(=O)c3ccc(F)cc3)c2)cc1 11.8%
O=C(COc1ccccc1)NCC(=O)Nc1ccc(S(=O)(=O)NCc2ccco2)cc1 9.9%
Clc1ccc(OCc2nnc(-c3ccccc3Br)o2)c(Cl)c1 -0.9%
CCOC(=O)/C(C(=O)Nc1ccc(Br)cc1)=C1/NC(C)(C)Cc2ccccc21 3.3%
Cc1cccc(CSc2nc(N)c(C#N)c(-c3cccs3)c2C#N)c1 6.6%
O=c1[nH]c2c(c3c1CCCC3)CCCC2 16.2%
NS(=O)(=O)c1ccc(CCNC(=O)C2CCC(CNS(=O)(=O)c3ccc(Br)s3)CC2)cc1 (centres undefined) 4.5%
CCC(=O)N1c2ccccc2NC2=C(C(=O)CC(C)(C)C2)C1c1cccnc1 (centres undefined) 7.2%
CC(=O)N1C(=O)c2cccc3cccc(c23)C(=O)N1C(C)=O 9.5%
CCOC(=O)c1c(N)sc(C(=O)Nc2ccccc2F)c1C 11.6%
CCNC(=O)NC(=O)C(C)SCc1ccccc1C (centres undefined) -8.4%
Cc1cc(C)c(S(=O)(=O)/N=C2/C=C(SCC(=O)O)C(=O)c3ccccc32)cc1C -23.3%
CCCC(=O)N(c1ccc2oc(=O)sc2c1)S(=O)(=O)c1cccs1 3.6%
COc1ccccc1-n1cnnc1SCC(=O)Nc1cccc(S(=O)(=O)N2CCCCC2)c1 7.9%
C=CCn1c(NC(=O)CC)c(C(=O)OCC)sc1=S 17.3%
Nn1cnnc1N/N=C/c1ccc(Cl)c([N+](=O)[O-])c1 13.3%
CC(=O)Nc1ccc(/C=N/Nc2nc3ccccc3[nH]2)cc1 20.8%
OC(CNCc1ccccc1)Cn1ccc2ccccc21 (centres undefined) -1.3%
COc1cccc(N(CC(=O)N2CCN(C)CC2)S(=O)(=O)c2ccccc2)c1 2.4%
O=c1[nH][nH]c(-c2ccccc2)c1C=Nc1ccc(Cl)cc1 -4.3%
CCOC(=O)c1c(NC(=O)CSc2nnc(Cc3ccccc3)o2)sc(C(C)=O)c1C 9.9%
Cc1ccccc1NC(=O)C1c2cccc[n+]2CC(=O)N1Cc1ccc2c(c1)OCO2 (centres undefined) -17.8%
CCN(CC)C(=O)CSc1nnc(COc2ccc(OC)cc2)n1N 1.7%
Oc1c(CN2CCc3ccccc3C2)cc(Cl)c2cccnc12 40%
Cc1ccccc1NC(=O)c1sc(NC(=O)COc2ccccc2)c(C#N)c1C 5.1%
CCOc1ccccc1OCc1nn2c(COc3ccccc3)nnc2s1 45.2%
COc1ccc(OCc2nnc3n2N=C(c2ccc(OC)cc2)CS3)cc1 -9.9%
CCOc1cc(/C=C2/C(=O)N(c3ccccc3)N=C2C)ccc1OC(=O)c1cccs1 13.1%
Cc1ccccc1CNC(=O)Cc1cccs1 2%
Cc1cc(C)nc(-n2nc(C)cc2NC(=O)c2cccc(S(=O)(=O)N3CCCCC3)c2)n1 15.9%
CCN(CC)S(=O)(=O)N1CCC(C(=O)NCCN2CCOCC2)CC1 -6.8%
COC(=O)[C@@]1(Cc2ccc(OC)cc2)[C@H]2c3cc(C(=O)N4CCCC4)n(Cc4ccc(C)o4)c3C[C@H]2CN1C(=O)c1ccccc1 9.2%
O=C(Nc1nc2ccccc2[nH]1)C1CCCC1 4.1%
Cc1c(N=c2scc(-c3ccccc3)n2C)c(=O)n(-c2ccccc2)n1C -16.2%
Cc1ccc(-n2nc3ccc(N)cc3n2)cc1 38.7%
CC(C)CC(=O)Nc1cccc(NC(=O)CC(C)C)n1 -6.8%
O=C(/C=C/c1ccc(Br)cc1)NC(=S)NNC(=O)c1ccco1 -1.2%
CCOc1ccc(C(=S)N2CCOCC2)cc1OCC -6.6%
C=CCn1c(NCCOC)nc2c1c(=O)n(C)c(=O)n2C -2.8%
NC(=O)c1ccsc1NC(=O)CSc1nnc(Nc2ccccc2)s1 0.1%
O=C(C[n+]1cccc(CO)c1)Nc1nc2ccccc2s1 -3.4%
CCOc1ccc(NC(=O)N2CCC(c3nc4ccccc4[nH]3)CC2)cc1 -14.1%
Fc1ccc(-c2cc(C(F)(F)F)n3ncnc3n2)cc1 -18.4%
O=C1NC(=S)S/C1=C/c1ccc(N2CCOCC2)o1 -25.3%
CC(C)(C)NC(=O)Nc1ccc2nccnc2c1 4.4%
O=C1NC(=Nc2ccccc2)c2ccc([N+](=O)[O-])cc21 28.5%
CCOC(=O)N1CCN(S(=O)(=O)c2cccc3cccnc23)CC1 -9.6%
Cc1cc2nc[nH]c2cc1[N+](=O)[O-] 4%
Nc1ccc2nn(-c3ccccc3)nc2c1 35.7%
COc1cccc(NC(=S)N2CCN(c3ccccn3)CC2)c1 12.3%
Cc1c(C(=O)NN)sc(-c2ccccc2)c1C#N -23.8%
COC(=O)c1sc(NC(=O)c2cc(-c3ccccc3)nc3ccccc23)c(C#N)c1C 5.2%
N#Cc1c(NCCCO)nc(-c2ccccc2)c2c1CCCC2 13.8%
O=C1CCC([N+](=O)[O-])C(c2ccccc2Cl)N1 (centres undefined) 2.8%
COc1ccc(Cn2c(C(F)(F)F)ccc(C(N)=O)c2=O)cc1 4.9%
N#CC1=C2SCN(Cc3ccccc3)CN2C(=O)CC1c1ccccc1F (centres undefined) 25.6%
COc1ccc(C(=O)/C=C/C(=O)N(Cc2ccccc2OC)C(C(=O)NC2CCCCC2)c2ccncc2)c(O)c1 (centres undefined) 13.1%
COC(=O)c1ccc(C2C(Oc3ccccc3)C(=O)N2CCc2ccc(OC)c(OC)c2)cc1 (centres undefined) -2.9%
O=C(O)CCC(=O)N1CCN(c2ccc(C(=O)c3ccc(F)cc3)cc2)CC1 2.5%

inhibition, active:
CC[n+]1ccccc1/C=C/Nc1ccccc1 62%
Oc1ccc(/C=N/Nc2cc(N3CCOCC3)nc(N3CCOCC3)n2)cc1O 76.8%
Clc1ccccc1-c1nnc2sc(C3COc4ccccc4O3)nn12 (centres undefined) 50%
C[C@]12CC[C@@H]3c4cc(O)c(O)cc4CC[C@H]3[C@@H]1CC[C@@H]2O 51.8%
C=CCn1c(SCC(=O)N2N=C(c3ccco3)CC2c2ccco2)nnc1-c1ccncc1 (centres undefined) 57.4%
COCCCN=C(c1ccco1)n1c(=S)nc(-c2ccco2)n(CCCOC)c1=S 52.4%
Cc1cc(C(=O)NNC(=S)Nc2ccccc2C)cs1 70.7%
N#Cc1c(N2CCN(c3ccc(F)cc3)CC2)nc(N)c2c(N)nc3c(c12)CC(=O)N3C1CC1 56.9%
Nc1cc2nc[nH]c2cc1N 68.3%
O=S(=O)(Nc1ccc(Cl)cc1)c1ccc(N2CCOCC2)c(NC(=S)NC2CC2)c1 61.3%
COc1ccccc1NS(=O)(=O)c1cc(NC(=O)C2CCCC2)ccc1N1CCOCC1 55.7%
O=[N+]([O-])C1=CC=C2C(=NC3(CCCCC3)N2O)C1=NCCc1ccccc1 62.9%
CCS(=O)(=O)c1ccc2oc(Nc3ccc(C(C)C)cc3)nc2c1 63.4%
CCn1c(N)c(C(=O)NCC2CCCO2)sc1=S (centres undefined) 70.4%
Nc1ccc2c(c1)OC1(CCCCC1)O2 55.6%
COc1cc(C(=O)NNC(=S)Nc2ccc(S(N)(=O)=O)cc2)cc(OC)c1OC 56.6%
CC(C)CN=Cc1c(O)c([N+](=O)[O-])cc2oc3c(c12)CCCC3 53.1%
COc1cccc(CNc2ccc(N3CCC(C)CC3)cc2)c1OC 67.3%
COc1cc(NC(=S)Nc2cccnc2)cc(OC)c1 55.4%
O=C(N/N=C\c1ccc(-c2ccccc2[N+](=O)[O-])o1)C1COc2cc3ccccc3cc2O1 (centres undefined) 70.2%
